Experimental data: PubChem BioAssay (NCI)
The panel holds about 83,000 compounds, 20% with a hit somewhere; the sample as a whole holds those more often.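 Assay: single dose, 48 h. Readout: percent growth (0 = no net growth; negative = cell death). Active: <10.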 Unmarked numbers belong to inactive results. The source made the active and inactive calls.

Tested on: HCC-2998 colon
Assay: NCI-60 one-dose screen, 48 h (100 = growth as untreated, 0 = no growth, -100 = all killed)
Details: 10 µM unless noted

SMILES	growth [%]
Cc1ccc(S(=O)(=O)N(CCC(=O)O)c2ccccc2)cc1	112
Nc1ncc(-c2ccc3ncnc(N4CCc5cc(F)c(Cl)cc54)c3c2)cc1C(F)(F)F	36.2
OC1CSSC1Cn1cnc2c(Nc3ccc(F)c(Cl)c3)ncnc21 (centres undefined)	96.4
COc1cc2c(c(OC)c1OC)C(=O)CC(c1cccc(C(=O)Nc3ccc(Br)cc3)c1)O2 (centres undefined)	92.1

Tested on: KM12 colon
Assay: as above
Details: 10 µM unless noted

SMILES	growth
C=C(C)[C@@H]1CC[C@]2(COC(=O)c3cccnc3)CC[C@]3(C)[C@H](CC[C@@H]4[C@@]5(C)CCCN(C(=O)c6cccnc6)C(C)(C)[C@@H]5CC[C@]43C)[C@@H]12	31.2%
C=C1C(=O)O[C@H]2[C@H]1CC/C(CNC(=O)/C=C/c1cc(OC)c(OC)c(OC)c1)=C\CC[C@@]1(C)O[C@@H]21	38.8%
O=S(=O)(c1ccc(NCSc2nc3ccccc3s2)cc1)c1ccc(NCSc2nc3ccccc3s2)cc1	102%
COc1ccc(S(=O)(=O)Oc2ccc(-c3sc4cc(OS(=O)(=O)c5ccc(OC)cc5)ccc4c3C(=O)c3ccc(OCCN4CCCCC4)cc3)cc2)cc1	99.1%
Nc1nc(N)c2c(n1)NC(c1cccc(Nc3ccnc4cc(C(F)(F)F)ccc34)c1)CC(c1ccc(Cl)cc1)=N2 (centres undefined)	21.3%
COC(=O)[C@H]1Cc2c([nH]c3ccccc23)[C@H](c2ccc3c(c2)OCO3)N1	99.3%
[2H]C([2H])([2H])Oc1c(F)cccc1/C=C/C(=O)/C=C(O)/C=C/c1cccc(F)c1OC([2H])([2H])[2H]	102%
C=C(C)[C@@H]1CCC[C@]2(C(=O)OC)CC[C@]3(C)[C@@H](CC[C@@H]4[C@@]5(C)CCCNC(C)(C)[C@@H]5CC[C@]43C)[C@@H]12	85.8%
O=C(Nc1ncc(Cc2ccccc2)s1)c1ccc2c(c1)OCCO2	9.34% (active)
COc1ccc(-c2cc(-c3ccc(Nc4nc(Nc5ccc(Cl)cc5)nc(Nc5ccc(Cl)cc5)n4)cc3)no2)cc1	82%
CNC(=O)c1cc(Oc2ccc3nc(NC(=O)NC(C)C)sc3c2)ccn1	39.3%
O=C1NCCS(=O)(=O)/C1=C\C=C\c1cccc(C(F)(F)F)c1	43.9%
NCCNc1ccc([N+](=O)[O-])cc1	115%
Clc1ccc2c(NCCCn3cnc4c(N5CCCC5)nc(Cl)nc43)ccnc2c1	98.1%
O=C(/C=C/c1ccc(Cl)cc1)c1ccc(Nc2ccnc3cc(Cl)ccc23)cc1	50%
Oc1c(Cl)cc(Cl)c2ccc(CN3CCNCC3)nc12	49.6%
O=C1c2ccccc2C(=O)c2cc(Cn3c[n+](Cc4ccc5ccccc5c4)c4ccccc43)ccc21	25.5%
CC(C)(C#N)c1cc(C(=O)Nc2cc(Nc3ncccc3-c3ncnc4nc[nH]c34)ccc2F)cc(C(F)(F)F)c1	43.7%
CC(C)n1cc(C2=C(c3cccc4ccccc34)C(=O)NC2=O)c2cc(Br)ccc21	36.5%
O=CN1N=C(c2cccc(Nc3ccncc3)c2)CC1c1ccc2c(c1)OCO2 (centres undefined)	98.4%

SMILES	growth
CC(=O)Cc1nsc(NC(=O)c2cc(-c3cc(Cl)ccc3Cl)oc2C)n1	107%
O=C(O)COc1ccc(F)cc1	103%
CC(Cc1cccc2ccccc12)C(N)=O (centres undefined)	110%
NC(=N\N=C/c1ccc(Cl)cc1Cl)/C(N)=N\N=C/c1ccc(Cl)cc1Cl	84%
CCOC(=O)CC1C(CNC(=O)NC)OC(n2cnc3c(NC(=O)Nc4ccccc4)ncnc32)C1O[Si](C)(C)C(C)(C)C (centres undefined)	43.4%
CCc1ccc(Cc2cnc(NC(=O)c3cc(C)oc3C)s2)cc1	22%
CNc1nc2ncc(-c3c(C)noc3C)cc2n1Cc1ccccc1	62.1%
CCCCC1=C(Br)C(=O)c2ncccc2C1=O	96.9%
Cc1ccc2nc(/C=C/c3ccc(N(C)C)cc3)cc(C)c2c1	21.5%
CCN(CC)c1ccc(/C=N/NC(=O)c2ccccc2Nc2ccnc(C(F)(F)F)c2)c(O)c1	31.4%
COc1cc2ncnc(Nc3ccc(S(=O)(=O)Nc4cc(C)on4)cc3)c2cc1OCCCN1CCOCC1	103%
COc1ccc(-c2cc(-c3ccc(N(C)C)cc3)nc(NC(=O)c3cccnc3)n2)cc1	98.3%
CC(=O)/C(Br)=C/c1ccc(Br)o1	105%
N#CC1=C(N)Oc2c(ccc3cccnc23)C1c1ccccc1 (centres undefined)	25.2%
CCCS(=O)(=O)Nc1cccc(Nc2ncnc3cc(NC(=O)CCl)ccc23)c1Cl	-32.2% (active)
COC(=O)c1nc(-c2ccc(C)cc2)oc1N1CCOCC1	104%
Cc1ccc(S(=O)(=O)N(CCC(=O)O)c2ccccc2)cc1	98.9%
Nc1ncc(-c2ccc3ncnc(N4CCc5cc(F)c(Cl)cc54)c3c2)cc1C(F)(F)F	40.2%
OC1CSSC1Cn1cnc2c(Nc3ccc(F)c(Cl)c3)ncnc21 (centres undefined)	73.2%
COc1cc2c(c(OC)c1OC)C(=O)CC(c1cccc(C(=O)Nc3ccc(Br)cc3)c1)O2 (centres undefined)	62.9%
